Screening data deposited in PubChem BioAssay by National Center for Advancing Translational Sciences (NCATS).
CtBP-E1A blk: blocks the CtBP interaction with E1A; AlphaScreen GST-E1A/His-CtBP binding, 1536-well; stronger effect = lower value; activity change, % (concentration not given with the values); 340,000 tested, 0.49% active; in the data active means activity change below about -65%; inconclusive means mostly about -30% to -63%; further: on the % scale 0 is the no-effect control and ±100 the full control effect
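Homogeneous bead-based format: GST-tagged E1A captured on glutathione donor beads, His-tagged CtBP on nickel acceptor beads; compounds precede bead addition by 2 h at 37 °C.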
Six1-Eya2 blk: Six1/Eya2 interaction inhibition | Q15475+O00167 | AlphaScreen GST-Six1/His-Eya2 binding, biochemical; stronger effect = lower value | activity change, % (concentration not given with the values) | 360,000 tested, 0.56% active; in the data active means activity change below about -65%; inconclusive means mostly about -30% to -63%; further: on the % scale 0 is the no-effect control and ±100 the full control effect
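Compounds are tested against tagged Six1 and Eya2 proteins bridged by glutathione donor and nickel acceptor beads; after a one-hour incubation at 37 °C without light, AlphaScreen emission is recorded.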
p53 reactivation: re-activators of mutant p53. 320,000 tested, 0.063% active. AID 504706. H1299 p53-A138V BP100-luciferase reporter, luminescence, 24 h. Potency, µM (top dose mostly 92.2 µM), inactives show top-dose activity change, positive = activation, usual class: activators; further: potency means the concentration at half of the fitted maximal effect; % of control where 0% means no effect; nearly all actives have a fitted effect of over 45% in size
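p53-null H1299 cells stably carrying temperature-sensitive p53-A138V and a BP100-luciferase reporter were pinned with compounds (4-point, 1:5 series) and held 24 hrs at 37 deg C. Luminescence was read 10 min after detection reagent.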
Gal4-VP16 FLuc: counter-screen for ROR gamma inhibitors: Gal4-VP16 reporter. 310,000 tested, 3.5% active. AID 2546. Potency, µM (highest dose often 53.6 µM), for the others: at the highest dose activity, negative = inhibition, hits mostly inhibitors. Drosophila S2 Gal4-VP16 UAS-luciferase, luminescence, 20 h;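 further: Gal4-VP16 expression switched on by copper sulfate through the metallothionein promoter; potency means the concentration at half of the fitted maximal effect; on the % scale 0 is the no-effect control and ±100 the full control effect; nearly all actives have a fitted effect of over 50% in size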
RORgamma inh: blocks mouse ROR gamma transcriptional activity; Potency, µM (doses to about 53.6 µM), for the others: at the top dose activity change, negative = inhibition, usual class: inhibitors; P51450; 310,000 tested, 5.4% active; AID 2551; Drosophila S2 Gal4-RORgamma UAS-luciferase reporter, 20 h; further: potency means the concentration at half of the fitted maximal effect; on the % scale 0 is the no-effect control and ±100 the full control effect; nearly all actives have a fitted effect of over 60% in size
Target sequence (P51450 whole entry, looked up, the tested form may be a part): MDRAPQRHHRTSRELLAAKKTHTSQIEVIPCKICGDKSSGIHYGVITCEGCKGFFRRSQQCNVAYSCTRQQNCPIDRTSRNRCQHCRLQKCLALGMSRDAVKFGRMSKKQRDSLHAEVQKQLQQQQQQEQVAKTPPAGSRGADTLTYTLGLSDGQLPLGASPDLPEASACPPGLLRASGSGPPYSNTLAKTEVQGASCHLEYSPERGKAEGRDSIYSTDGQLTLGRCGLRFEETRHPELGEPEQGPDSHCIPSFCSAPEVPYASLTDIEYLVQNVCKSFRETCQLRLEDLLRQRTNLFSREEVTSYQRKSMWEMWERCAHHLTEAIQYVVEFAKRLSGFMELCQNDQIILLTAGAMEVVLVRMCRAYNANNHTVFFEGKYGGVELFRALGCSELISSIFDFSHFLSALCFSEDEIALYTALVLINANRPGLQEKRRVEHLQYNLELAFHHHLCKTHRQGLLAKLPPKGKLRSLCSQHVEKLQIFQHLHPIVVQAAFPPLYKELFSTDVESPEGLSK
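Luciferase reporter read in Schneider cells carrying Gal4-RORγ (mouse) and UAS-Photinus luciferase; cells given compound 1 h before 700 uM copper sulfate induction, then incubated 20 h at ambient temperature.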
Active calls of the source: *; ? = inconclusive; . = no result shown; ! = repeats disagree; [ ] = dose if it differs, or a comment. Sampled rows, rich in hits. Any-hit rate of the full collection: about 5.4%. Unless noted, the call rests on the fitted dose curve; in most records, active means well fitted curve in the direction sought with a large enough effect; inconclusive means small, poorly fitted or top-dose-only effect, or another doubt; inactive means no such curve, though single readings can be large; an effect the other way counts as inactive or inconclusive.

SMILES	CtBP-E1A blk	Six1-Eya2 blk	p53 reactivation	Gal4-VP16 FLuc	RORgamma inh
CCc1nnc(NC(=O)CN2C(=O)/C(=C/c3cc(OC)c(OC)c(OC)c3)SC2=S)s1	-24.1	-6.5	-4.3%	?	15.8µM*
Cc1nc(S/C(=C/c2ccc(-c3cccc(Cl)c3)o2)C(=O)O)n[nH]1	-2.0	-3.2	1.3%	3.55µM*	1.26µM*
O=C(O)c1cc(-c2cccc3ccccc23)nc2ccccc12	4.1	5.8	5.1%	2.4%	18.0%
CCOc1ccc(CSCCNC(=S)Nc2ccccc2)cc1	-6.2	-19.1	2.0%	4.47µM*	6.31µM*
Cc1cc(C)c(OCCCn2ccnc2)c(C)c1	1.7	1.8	.	?	12.6µM*
CC(C)=CCC/C(C)=C/CO/N=C1/C[C@@H](O)[C@@H](O)[C@@H]2[C@H]3C(=O)N(c4ccc(F)cc4F)C(=O)[C@@H]3CC[C@H]12	.	.	.	-6.2%[10 µM]	1.5%[10 µM]
NS(=O)(=O)c1ccc(NC(=S)Nc2ccc(S(=O)(=O)N3CCCC3)cc2)cc1	-3.9	7.9	4.9%	-2.3%	3.5%
O=C(Cn1c(=O)[nH]c2ccccc2c1=O)N1CCN(c2cccc(Cl)c2)CC1	2.5	-13.3	24.9%	-4.0%	5.0%
Cc1cccnc1Nc1nc(-c2ccc(O)cc2O)cs1	-8.6	-14.5	?	?	6.31µM*
O=[N+]([O-])c1ccccc1N/N=C/c1cc2ccccc2nc1Cl	-18.2	-24.8	23.1%	-1.6%	2.4%
Cc1ccc(NC(=O)/C(Cl)=C/c2ccccc2)cc1C	26.1	30.6	?	?	10µM*
C=CCn1c(SCc2ccccc2C#N)nnc1-c1cc(Br)ccc1O	?	-29.5	-13.9%	25.1µM*	17.8µM*
COc1ccc(NC(=O)C(c2ccncc2)n2c(=O)c(-c3ccco3)nc3ccccc32)cc1 (stereo not drawn)	0.4	-6.0	.	.	.
CCOc1ccc(NC(=S)NCc2ccc3c(c2)OCO3)cc1	-8.3	-9.0	-0.6%	?	7.94µM*
Cc1ccc2nc(C(C)(C)C)c(Cc3cccc(F)c3)n2c1	-8.1	-12.0	.	.	.
C[n+]1ccn(CC(=O)c2cccs2)c1	-1.5	6.2	.	-6.3%	10µM*
CC1CCCCN1C(=O)Cn1c(=O)oc2cc(S(=O)(=O)N3CCCC3)ccc21 (stereo not drawn)	3.9	-1.6	.	-2.6%	2.51µM*
Cc1ccsc1/C=N/NC(=O)c1nnn(-c2nonc2N)c1C(C)C	.	2.0	-0.3%	17.8µM*	11.2µM*
COc1ccc(C(=O)Cn2c(C)nc([N+](=O)[O-])c2Br)cc1	-4.4	0.8	-15.0%	?	-31.8%
N/C(Cc1ccc(Cl)cc1)=N\OC(=O)c1ccc2ccccc2c1	11.8	8.7	?	20µM*	-25.9%
COC(=O)c1cc(-c2ccc(C)o2)nc2ccccc12	-9.0	15.0	6.1%	?	?
N#Cc1c(-c2ccccc2Cl)cc(-c2ccccc2)[nH]c1=S	.	.	4.0%	2.9%[10 µM]	-5.0%
CCOC(=O)c1sc(NC(=O)c2ccc(S(=O)(=O)N(C)C)cc2)nc1C	4.3	?	1.6%	-28.3%	0.251µM*
CCOC(=O)c1c(C)[nH]c(C(=O)N/N=C/c2ccc(OC)c(OC)c2)c1C	.	-0.9	-5.0%	-7.4%	-34.3%
O=C(C1CCCCC1)N1CCC2CC1c1cc(-c3ccc4c(c3)OCO4)ccc12 (stereo not drawn)	-10.0	-15.1	.	.	.
SMILES	CtBP-E1A blk	Six1-Eya2 blk	p53 reactivation	Gal4-VP16 FLuc	RORgamma inh
Cc1cc(-c2ccccc2)nc(N/N=C/c2ccco2)n1	3.0	-1.2	?	?	8.91µM*
CCN(CC(=O)NCCc1ccc(S(N)(=O)=O)cc1)Cc1ccccc1	0.0	-0.3	-12.8%	0.5%	1.5%
O=C(CCc1ccccc1)NNC(=S)NCc1ccc(Cl)cc1	0.3	0.2	-5.5%	?	1.12µM*
N#CC1=C(N)SC(N)=C(C#N)C1Cc1ccccc1	-0.1	2.3	6.7%	4.4%	7.2%
CCc1ccccc1NC1Nc2cc(C)nn2S1 (stereo not drawn)	0.2	-3.3	-0.5%	12.6µM*	5.62µM*
Cc1ccc(NC(=S)NCc2ccc3c(c2)OCO3)cc1	-5.2	-13.8	5.1%	15.8µM*	12.6µM*
Oc1cccc2ccc(/C=C/c3cccs3)nc12	12.9	4.1	?	?	12.6µM*
S=C(Nc1ccc2nc(-c3ccccn3)c(-c3ccccn3)nc2c1)N1CCCCC1	6.0	17.4	-2.9%	-7.5%	1.8%
Clc1ccc(-c2ccc(/C=N/Nc3nncc(-c4ccccc4)n3)o2)cc1	-6.5	-3.6	-8.8%	0.794µM*	0.794µM*
O=C(N/N=C/c1cccnc1)c1cc(-c2ccccc2OCc2ccccc2)n[nH]1	-6.6	-7.7	-5.0%	-14.8%	-11.6%
CCOC(=O)c1sc(NC(=S)NC(=O)C2CCCC2)cc1C	1.0	0.6	-3.7%	3.16µM*	4.47µM*
CCCCNC(=S)NNC(=O)c1ccc(Br)o1	-6.8	-13.3	10.1%	-25.4%	0.794µM*
CC(=O)Nc1nc2ccccc2n1Cc1ccc(Cl)cc1	3.2	2.2	2.9%	1.58µM*	1.12µM*
O=C(/C=C/[C@H]1O[C@@H](n2cnc3c(NC(=O)c4ccccc4)ncnc32)[C@H](O)[C@@H]1O)NCCc1ccc(F)cc1	1.1	6.2	.	.	.
CCc1cccc(NC(=S)N(CCCN2CCOCC2)C(C)c2cc3cccc(OC)c3o2)c1 (stereo not drawn)	-6.4	-7.1	4.7%	?	11.2µM*
CCOC(=O)c1c(C)[nH]c(C(=O)N/N=C/c2cc([N+](=O)[O-])ccc2O)c1C	?	?	12.4%	?	2.24µM*
O=C(Nc1cc(Oc2ccccc2)cc([N+](=O)[O-])c1)C12CC3CC(C1)CC(n1cnc(Cl)n1)(C3)C2	-11.4	-15.5	6.3%	-3.6%	20.1%
Oc1ccccc1-c1nnc(-c2ccc(C(F)(F)F)cc2)o1	5.9	10.4	17.7%	6.31µM*	3.55µM*
CCC1CCCCN1CC(=O)Nc1cc(C)nn1-c1nc(C)cc(C)n1 (stereo not drawn)	-7.2	-8.8	-3.2%	1.26µM*	0.398µM*
COc1ccc2[nH]c3c(NCCC4=CCCCC4)ncnc3c2c1	0.4	-21.0	17.9%	7.08µM*	?
CCOC(=O)c1c2c(n(Cc3ccccc3)c1C)C(=O)C(=O)c1ccccc1-2	-79.2*	?	.	.	.
S=C(NCc1ccco1)N/N=C/c1ccc(Cl)cc1	-9.3	-11.2	25.2%	5.62µM*	2.51µM*
S=c1[nH]nc(CSCc2ccccc2Cl)n1-c1ccccc1	-2.5	6.0	-7.2%	6.31µM*	1µM*
Cc1ccc(S(=O)(=O)N2CCN(S(=O)(=O)c3ccccc3Br)CC2)cc1	3.9	3.3	4.9%	.	.
COc1cccc2cc(C(C)N(CCCN3CCOCC3)C(=S)Nc3cc(C)ccc3C)oc12 (stereo not drawn)	-11.7	-13.6	2.3%	5.6%[10 µM]	11.2µM*
CC(=O)NNc1ncnc2c1cnn2-c1ccccc1	30.8	26.4	-1.5%	-14.0%	-33.3%
O=c1c(N=Nc2ccc(O)cc2)c(-c2ccccc2)[nH]n1-c1ccc([N+](=O)[O-])cc1	-9.9	-19.0	2.4%	-1.6%	-1.0%
CC(C)(C)c1ccc(C(=O)N2[C@H](COCc3ccccc3)C=CS2(=O)=O)cc1	-10.7	6.5	.	.	.
CCOC(=O)N1CN(C(=O)OCC)CN(C(=O)OCC)C1	.	2.7	1.1%	-2.3%	8.2%
COc1cccc(C(=O)NC(=S)Nc2ccc3oc(=O)ccc3c2)c1	-23.4	-9.6	5.8%	?	?
